The supplement of paper PMC6555819

test system: VDR:RXRa (NR concentration 270 nM, RXRa partner concentration 90 nM); assay: PBM binding z-score (relative to random genomic background probes); higher = stronger binding; sequences stand for … in GC…GCGATTGACAGCGTAGAATGAAGG
Procedure: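 Protein-binding microarray (Agilent 4x180K custom design, double-stranded 60-nt probes: 5' GC cap, 34-nt variable region, 24-nt constant primer region; full probe sequence given). Purified or IVT nuclear receptor:RXRα heterodimers (3:1 NR:RXRα, mostly 270:90 nM) or homodimers were incubated for 1 h in PBS with 2% milk and no ligand, then detected with Alexa488 antibodies. Fluorescence from o1-orientation probes (~5 replicates averaged) was converted to z-scores against 500 random hg19 background probes. Variable regions are seed direct-repeat (DR0–DR5) sites, all their single-nucleotide variants and half-site ablations.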

First: CCGAGTAGGTTATGGGGCATTCACGCAACGGTGA
Second: TTACCAAGGTGAAGGTCGTTTATCCCTCTGTAGA
The PBM binding z-score of the first is lower: -0.0125 for the first, 1.66 for the second.

Compared with AATCCAGGGTCACTAGGCCAGAGTAGGTACGAAT, TATACAGGGTGAAAGGCCAGAGTACGAATGTCGA is lower in PBM binding z-score: 4.31 for the first, 0.682 for the second.

First: AGAATGAGGTTATGATCAGGGAAACAGAATACAT
Second: TCTAATTGGTCAAAGGTCACACACTCGAAATGCG
The PBM binding z-score of the first is lower: 1.11 for the first, 5.62 for the second.

First: TCATATAGGTAAATGCTAGGGGAAAGTCCGATCT
Second: ATACCAAGGTGATAGTGAGGTCGTTGATACTAAC
The PBM binding z-score of the first is lower: 0.846 for the first, 3.69 for the second.

First: ATTATTAGTTGACTTAGGGCAACCGATACGACGC
Second: TCATATAGGTAAAAAGTGAAAGTCGGTGTGGTAA
The PBM binding z-score of the first is higher: 0.926 for the first, 0.783 for the second.

First: TCTCGGAGGACACGCAGGTCAGAGCTTTCCAGAG
Second: ATCGAGAGGTCGACGAGGTGAGTATACACCGTTT
The PBM binding z-score of the first is lower: 1.58 for the first, 4.87 for the second.

Compared with ATCTCTAGGTAACCAAGTTTAGTGAATGCCGAAC, TCTTGTAGATCAAGCAGGTTCAGAAAGCCTGAGT is higher in PBM binding z-score: 1.55 for the first, 1.93 for the second.

Compared with GCTAGTTGGGCAGTAAAAGGTCACACACCGGTCG, TGAATGAGGTTAAAGATCAGGGTACGTGGCGTCG is lower in PBM binding z-score: 3.62 for the first, 2.38 for the second.

Going from CGTCCAAGGTCATTGCTAGGTCAGTGAAAGCATT to TCTATTAATTGAAGGGCAACCGACGAGTCCGTTT, the PBM binding z-score falls from 5.53 to 1.05.

Compared with CGACCAAGGTCAGAGAGGTCAGTGAATGCCGAGT, TCTCGGAGGACACGAAAGTCAGAGCTTTCCAGAG is lower in PBM binding z-score: 7.47 for the first, -0.402 for the second.

Compared with ACTCGGCGGACAAAGGTCAGAGCTACGCCAGTGA, CCTATTAGTTGACCATGAGGGCAACCGAAGCTCG is lower in PBM binding z-score: 2.44 for the first, 1.02 for the second.

Compared with ACTCGGAGGACAAAGGTCGGAGCTACGCCAGTGA, CGAACTAGGTCCAGGACAGTGAATCTCCGCACGC is lower in PBM binding z-score: 0.947 for the first, -0.573 for the second.

Compared with ATCTCTAGGTAAAAGATCAGTGAATCCCGAGGAT, TCATATAGGTAAACAGGTGAAAGTTCGTAAGTTA is higher in PBM binding z-score: -0.291 for the first, 1.98 for the second.

Compared with CCGACTGGGGCACGGTTACCATAACGCACAGCCA, TTACCAAGGTGAAGTTCGTTGATCCCTCTGTAGA is higher in PBM binding z-score: -0.636 for the first, 1.49 for the second.

Going from GATACAGGGTCAGCTAGAGGCCTGAGTATGGAAA to TCTTGTAGATCAATAGGGGTTAAGAAAGTGCGCT, the PBM binding z-score rises from 2.2 to 2.64.

Compared with CCAGACAGGGGAGAAGGTAACTCAGCCTCGATTA, AGTCAAAGATCAGGACGAGGTAACGTAAAGCACG is higher in PBM binding z-score: -0.544 for the first, -0.216 for the second.

Going from TCTTGTAGAACAATAGAGGTTAAGAAAGTGCGCT to GCATATAGGTAATCCAAGGTGAAAGTCCGATTGT, the PBM binding z-score falls from 1.65 to 0.373.

Compared with AGAATTAGGTTAAGATCAGGGAAACAGAATACAT, TCATATAGGTAAAAGTTGAAAGTCGGTGTGGTAA is higher in PBM binding z-score: 0.418 for the first, 1.21 for the second.

Compared with TCAGACAGGTGAAGGTAATTCAGGTACGCAGTCG, TCTCGGAGGACGCGAAAGGTCAGAGCTCGACATC is higher in PBM binding z-score: 1.1 for the first, 2.8 for the second.

Going from ATCTCTAGCTAAAGATAGTTCAGTGAATGCAAAT to CGACCAAGGTCAAGGTCAGTGAAAGAGACTCGAA, the PBM binding z-score rises from 0.182 to 4.82.
